# Screens: PubChem, Corson Lab, School of Medicine, Indiana University
# FECH inh: inhibitors of human ferrochelatase, primary screen, biochemical, purified FECH, Ni-mesoporphyrin absorbance; Ni-mesoporphyrin absorbance 550 nm; calls only at 10 µM (by protocol); 3.3% of 20,000 active;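 active = enzyme reaction rate more than 3 SD below the solvent-only control wells on the same plate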;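 also: lower slope than DMSO wells means FECH inhibition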
# Target sequence (P22830 whole entry, looked up): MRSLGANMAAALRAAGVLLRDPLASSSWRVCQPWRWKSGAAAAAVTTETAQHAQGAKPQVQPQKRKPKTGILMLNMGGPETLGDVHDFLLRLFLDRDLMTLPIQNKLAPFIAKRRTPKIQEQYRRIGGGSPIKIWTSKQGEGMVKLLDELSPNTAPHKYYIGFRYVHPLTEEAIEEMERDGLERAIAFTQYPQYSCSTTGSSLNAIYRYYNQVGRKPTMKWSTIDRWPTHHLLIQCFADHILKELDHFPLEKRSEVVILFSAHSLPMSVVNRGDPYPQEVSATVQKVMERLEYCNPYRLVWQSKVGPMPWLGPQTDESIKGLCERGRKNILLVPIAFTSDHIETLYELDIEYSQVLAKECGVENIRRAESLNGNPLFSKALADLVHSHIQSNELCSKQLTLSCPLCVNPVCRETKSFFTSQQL
# Numbers without * were called inactive; i = inactive; + = active, no number. This is one part of a sample in which hits are shown more often than they occur.
SMILES,FECH inh
Cc1cc2nc(CSc3nnc(-c4cc(C)n(C)n4)o3)cc(=O)n2o1,i
CCCn1c(CNS(=O)(=O)c2ccc(Cl)cc2)nc2cccnc21,i
COc1cccc(Nc2nc(NCc3ccccc3Cl)nc3c2cnn3-c2ccccc2)c1,i
Cc1ccn2c(=O)cc(COc3cccc(NC(=O)COc4ccccc4)c3)nc2c1,i
CCN1C(SCC(=O)N(C)c2ccccc2)=NS(=O)(=O)c2ccccc21,+
COc1cc(-c2ncnc3scc(C)c23)cc(OC)c1OC,i
CCOC(=O)c1cc2n(n1)CC(C)(C(=O)NCCC(C)C)N(c1cc(C)cc(C)c1)C2=O (configuration not stated),+
COc1ccccc1C1CCN(C(=O)CCC(=O)NC2CCCC2)CC1,i
O=c1cc(CNc2cccc(C(F)(F)F)c2)nc2nc(NCc3ccc(Cl)cc3)[nH]n12,i
O=C(CCCN1C(=O)c2cccnc2Sc2ccccc21)Nc1cc(-c2cccc(Cl)c2)no1,i
CCOc1ccccc1CN(CC)C(=O)c1ccc2nccn2c1,i
CN1C(=O)C(CC(=O)NCCN2CCc3ccccc32)N(C)C1=O (configuration not stated),i
Cc1cc(C)n2nc(CN(c3ccc(F)cc3)S(=O)(=O)c3ccc(Cl)cc3)nc2n1,i
CCc1c(C)nc2ncnn2c1Sc1ccc(NC(=O)Nc2cccc(C)c2)cc1,i
CCCc1c(C)nc2ncnn2c1Sc1ccccc1NC(=O)c1ccccc1,+
COc1ccc(CNc2nc3nc(CNc4ccccc4F)cc(=O)n3[nH]2)cc1,i
CCc1ccc(NS(=O)(=O)c2ccc3c(c2)C(=O)NC3)cc1,i
CCOc1ccccc1C(=O)NC1CC(=O)N(c2cccc(F)c2)C1 (configuration not stated),i
O=C(NCCCc1ccccn1)c1ccc(-c2ccc(F)c(CO)c2)nc1,i
CC(C)C(=O)Nc1nc2n(n1)C(c1ccc(Cl)cc1)C=C(c1ccc(Cl)cc1)N2 (configuration not stated),i
COc1ccc(/C=C/CN2CCCN(C(=O)C3CCC3)CC2)cc1,i
Cc1cc(C)c(CN2CCCN(Cc3ccc(Cl)cc3)S2(=O)=O)c(C)c1,i
O=C1CCS(=O)(=O)N1c1ccc(S(=O)(=O)N2CCCC2)cc1,i
COc1ccc(N2C(=O)N(CC(=O)NCCc3ccccc3)c3ccccc3S2(=O)=O)cc1OC,i
CCN(Cc1ccc(F)cc1)C(=O)CC(=O)Nc1ccc(C)cc1,i
SMILES,FECH inh
Cc1ccc(Nc2cc(C)nc(Nc3ccc(NC(=O)C(C)(C)C)cc3)n2)cc1,i
CC(=O)Nc1ccc(NC(=O)CN2C(=O)CN(C)C(=O)c3ccccc32)cc1,i
CCc1ccc(NC(=O)Nc2ccc(Sc3c(CC)c(C)nc4ncnn34)cc2)cc1,i
O=C1CC2(CCN(C(=O)C/C=C/c3ccccc3)CC2)CN1,i
O=C(Nc1ccccc1)N1CCC(n2cnc3cccnc32)CC1,+
Cc1cccc(Nc2nc(NC3CCCCCC3)nc3c2cnn3-c2ccccc2)c1,i
CCc1cc(CN(C)C(=O)c2cn3c4c(cccc4c2=O)CC3)on1,+
Cc1ccc(NCc2cc(=O)n3[nH]c(-c4ccc(C(C)(C)C)cc4)nc3n2)cc1C,i
Cc1ccc(-n2ncc3c(-n4nc(C)cc4NC(=O)c4ccc(Br)o4)ncnc32)c(C)c1,i
Cc1ncsc1CCC(=O)NCc1csc(N2CCCC2)n1,i
CN(Cc1ncc[nH]1)C(=O)COc1ccc(F)cc1,i
Cc1cccc(C)c1NC(=O)CSCc1nc(-c2ccccc2)no1,i
COc1ccccc1C(=O)Nc1cccc(OCc2cc(=O)n3ccc(C)cc3n2)c1,+
CCCc1cc(Sc2ccc(NC(=O)C(C)C)cc2)n2ncnc2n1,i
O=c1cc(CNc2ccccc2Cl)nc2nc(NCc3ccccc3)[nH]n12,+
CCOc1ccc(N(Cc2nc3nc(C)cc(C)n3n2)C(=O)c2ccccc2)cc1,i
CCOC(=O)c1cc2ccsc2n1CC(=O)Nc1c(C)cc(C)cc1C,+
CC(=O)N1CCCn2nc(C(=O)NC(C)Cc3cc(C)[nH]n3)cc2C1 (configuration not stated),i
COc1ccc(Cl)cc1NCc1nc2nc3c(c(=O)n2[nH]1)CCC3,i
c1ccc(CN2CCC(Cn3ccnc3C3CC3)C2)cc1 (configuration not stated),i
CN1CCN(C(=O)CN2C(=O)C3CCCCN3c3ccc(C(=O)N(C)C)cc32)CC1 (configuration not stated),i
CCCCN(C(=O)c1ccn(C)c(=O)c1)C1CCCC1,i
Cc1ccc(CNC(=O)C2CCN(c3ccc(-c4ccc(F)cc4)nn3)CC2)o1,i
Cc1ccc(-c2cc(C(=O)Nc3ccc(S(N)(=O)=O)cc3)no2)cc1C,+
Cc1ccc(C(C)NC(=O)CN2CCS(=O)(=O)CC2)cc1 (configuration not stated),i
SMILES,FECH inh
COc1ccc(Cl)cc1Nc1c(-c2ccc3c(c2)CCCC3)c(=O)c1=O,i
COc1ccc(-n2c(CN3CCN(S(=O)(=O)c4cc(F)cc(F)c4)CC3)nc3cccnc32)cc1,i
O=C(CSc1cc(N2CCCCC2)ncn1)Nc1ccc2c(c1)OCCO2,i
Cc1ccc(-c2nc3cccnc3n2CCNS(=O)(=O)c2ccc(C(C)C)cc2)cc1,i
Cc1cccc(N2CCN(c3ncc(NS(=O)(=O)c4ccccc4C)cc3C(=O)O)CC2C)c1 (configuration not stated),i
Cn1c(=O)n(-c2ccc(F)cc2)c2nc(-c3ccccc3)nc(C(N)=O)c21,i
COCc1cc(CN(C)c2ncnc3[nH]ccc23)[nH]n1,i
CCN(CCN(C)C)c1ncc(NS(=O)(=O)c2cc(C)cc(C)c2)cc1C(=O)O,i
O=S(=O)(NCc1nc2cccnc2n1C1CC1)c1ccccc1,i
CCn1cnc(NC(=O)NC[C@@H]2C[C@@H]3C=C[C@H]2C32CC2)n1,i
Cc1cc(Cl)cc2c(=O)n(CC3(CO)CCC3)cnc12,+
Cc1ccc(NC(=O)CN2CCCN(Cc3ccc(Cl)cc3)S2(=O)=O)cc1,i
O=c1cc(CN2CCCCCC2)nc2nc(NCc3ccccc3)[nH]n12,i
COc1ccc(N2C(=O)CCS2(=O)=O)cc1S(=O)(=O)Nc1ccccc1Cl,i
Cc1cccc(-c2cc(N3CCN(S(=O)(=O)c4c(C)noc4C)CC3)ncn2)c1,i
O=C(O)C1(C/C=C/c2ccccc2)CCCN(c2ncccc2F)C1 (configuration not stated),i
Cc1cc(N2CCCN(C(=O)CSc3ncccn3)CC2)ccn1,i
CSc1nc(NCc2ccc(Cl)cc2)c(C#N)c(-c2ccccc2)n1,i
COc1ccccc1NC(=O)NCCc1nc2cccnc2n1C1CCCCC1,i
CCn1c(C2CCCNC2)nn(Cc2nc(-c3ccc(C)cc3)no2)c1=O (configuration not stated),i
CN(Cc1csc(-c2ccccc2)n1)Cc1ncccc1C(=O)O,i
CC(Cn1cnc(-c2ccccc2)c1C1CC1)Oc1cccnc1 (configuration not stated),i
Fc1ccccc1-c1noc(-c2ccc(-c3cn[nH]c3)nc2)n1,i
Cc1cccc(CN2CCCN(CC(=O)Nc3cccc(Br)c3)S2(=O)=O)c1,i
